Screening data deposited in PubChem by The Scripps Research Institute Molecular Screening Center.
Sampled rows, rich in hits. Any-hit rate of the full collection: about 1.8%.
LYPLA1 inh = LYPLA1 inhibitors, primary screen, counter-screen for PME1 inhibitor project, biochemical, fluorescence polarization, FP-Rh probe ABPP; Acyl-protein thioesterase 1 (Homo sapiens), O75608; recombinant LYPLA1; inhibition, % at 5.9 µM; actives 0.16% (n = 320,000); AID 2174, 2009;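 active = inhibition above the mean of all tested compounds plus 3 SD, set per campaign, cut at about 14% in these data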;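 note: inhibitors block serine hydrolase probe labeling of LYPLA1 so polarization falls; 0% = enzyme with DMSO and 100% = wells lacking LYPLA1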
PP5 inh = PP5 phosphatase inhibitors, primary screen, biochemical, fluorescence; purified PP5c, OMFP substrate fluorescence; Serine/threonine-protein phosphatase 5 (Homo sapiens), P53041; actives 0.18% (n = 320,000); inhibition, % at 6.7 µM;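 active = inhibition above the campaign's mean inhibition across all tested compounds plus 3 SD, cut at about 9.5% in these data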;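 note: 0% = DMSO only and 100% = 100 µM cantharidin control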
LYPLA2 inh = LYPLA2 inhibitors, primary screen, counter-screen for PME1 inhibitor project, biochemical, fluorescence polarization, FP-Rh probe ABPP; Acyl-protein thioesterase 2 (Homo sapiens), O95372; AID 2177, 2009; actives 0.38% (n = 320,000); recombinant LYPLA2; inhibition, % at 5.9 µM;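 active = inhibition above the screen-wide mean plus 3 SD, limit set per campaign, cut at about 26% in these data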;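 note: 0% = LYPLA2 with DMSO and 100% = wells lacking LYPLA2 enzyme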
Target sequence (O95372 whole entry, looked up): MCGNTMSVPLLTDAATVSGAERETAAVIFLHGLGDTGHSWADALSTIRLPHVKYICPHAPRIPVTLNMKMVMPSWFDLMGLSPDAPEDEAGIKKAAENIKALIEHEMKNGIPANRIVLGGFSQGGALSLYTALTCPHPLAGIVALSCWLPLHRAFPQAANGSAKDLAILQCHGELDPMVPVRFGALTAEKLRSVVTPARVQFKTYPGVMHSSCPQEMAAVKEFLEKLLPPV
PME-1 primary = PME-1 inhibitors via competitive probe labeling, primary screen, biochemical, fluorescence polarization, FP-Rh probe, HTS | inhibition, % at 5.9 µM | recombinant PME-1 | Protein phosphatase methylesterase 1 (Homo sapiens), Q9Y570 | actives 0.53% (n = 320,000);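 active = inhibition above the campaign mean of all compounds plus 3 SD, cut at about 26% in these data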;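 note: competitive labeling of PME-1 active site by serine hydrolase directed probe; 0% = PME-1 with DMSO and 100% = wells lacking PME-1 enzyme; inhibitors block probe labeling so polarization falls and inhibition rises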
Fam108B counter = mouse Fam108B serine hydrolase inhibitors, primary screen, counter-screen for RBBP9 inhibitor project, biochemical, fluorescence polarization. inhibition, % at 9.51 µM. AID 1947, 2009. actives 0.33% (n = 300,000). recombinant Fam108B, FP-Rh probe fluorescence polarization;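 active = inhibition above the screen mean inhibition plus 3 SD, computed separately per campaign, cut at about 18% in these data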;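 note: inhibitors lower polarization as less probe binds the enzyme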
PP1 counter = PP1-alpha phosphatase inhibitors, primary screen, counter-screen for PP5 inhibitor project, biochemical, fluorescence, OMFP substrate, single point; Serine/threonine-protein phosphatase PP1-alpha catalytic subunit (Homo sapiens), P62136; purified PP1alpha; inhibition, % at 6.7 µM; actives 0.9% (n = 320,000);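 active = inhibition above the mean inhibition of all tested compounds plus 3 SD, computed separately for each screening campaign, cut at about 15% in these data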
Target sequence (P62136 whole entry, looked up): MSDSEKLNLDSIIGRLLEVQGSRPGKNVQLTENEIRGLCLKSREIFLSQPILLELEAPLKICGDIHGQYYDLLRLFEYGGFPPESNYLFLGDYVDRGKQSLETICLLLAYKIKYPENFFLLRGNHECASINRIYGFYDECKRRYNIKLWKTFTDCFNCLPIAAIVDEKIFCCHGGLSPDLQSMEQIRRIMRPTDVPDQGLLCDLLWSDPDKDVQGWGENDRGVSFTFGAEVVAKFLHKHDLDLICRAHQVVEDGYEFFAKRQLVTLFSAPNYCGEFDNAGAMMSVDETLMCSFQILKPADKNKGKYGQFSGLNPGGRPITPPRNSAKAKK
PP5 conf = PP5 phosphatase inhibitors, confirmation, biochemical, fluorescence, human. shares compounds with PP5 inh. Purified PP5, fluorogenic phosphatase substrate. inhibition, % at 6.7 µM. actives 22% (n = 460). AID 2331, 2010; in the data active = inhibition above about 9.5%
PP1 counter 3x = PP1 phosphatase inhibitors, counter-screen for PP5 inhibitor project, biochemical, fluorescence, triplicate; shares compounds with PP5 inh; PP1 enzyme, fluorescent phosphatase substrate; inhibition, % at 6.7 µM; actives 4% (n = 460); AID 2355, 2010; in the data active = inhibition above about 16%
Starred values were filed as active, the others as inactive; . = not tested or not shown; ! = not active in a repeat.

SMILES	LYPLA1 inh	PP5 inh	LYPLA2 inh	PME-1 primary	Fam108B counter	PP1 counter	PP5 conf	PP1 counter 3x
Cn1ccnc1C(=O)c1ccc(Cl)c(S(=O)(=O)N2CCOCC2)c1	0	10.0*	5	-3	-3	-2	-3	-3
CC(C)C[C@H](NC(=O)c1nc[nH]c1C(=O)N[C@@H](CCCCNC(=O)OC(C)(C)C)C(=O)OC(C)(C)C)C(=O)OC(C)(C)C	-4	14*	-5	-2	0	11	9	11
COc1ccc2[nH]c(=O)c(CN(Cc3cccs3)S(=O)(=O)c3c(C)ccc4nsnc34)cc2c1	-2	9.8*	9	6	-3	0	1	2
OC(CN1CCOCC1)CN1CCOCC1	-4	0	1	1	1	-3	.	.
Cc1ccc(C(=O)Nc2c(C(=O)NCc3ccco3)cnn2-c2ccccc2)cc1	-3	-2	-3	-4	-1	-3	.	.
COc1ccc(NC(=O)CN(c2ccc(OC)c(Cl)c2)S(=O)(=O)c2ccccc2)c(OC)c1	-2	3	-1	-3	-6	0	.	.
CCc1c(C(=O)NCCc2ccc(OC)c(OC)c2)[nH]c(C)c1C(C)=O	-5	13*	1	-4	-2	0	-6	-4
O=C(Nc1ccc(O)cc1)/C(=C\C=C\c1ccccc1)NC(=O)c1ccccc1	0	12*	2	-1	1	-3	-2	-2
COC(=O)c1[nH]c(C)c(/C(O)=C2\C(=O)C(=O)N(CCN3CCOCC3)C2c2ccccc2OC)c1C (stereo unspecified)	-1	11*	0	-1	2	2	1	0
Cc1ccc(C(=O)c2ccccc2C(=O)OCC(=O)N2C(C)CCCC2C)cc1 (stereo unspecified)	-2	3	0	4	.	-1	.	.
CN(CC(O)CN1CCOCC1)S(=O)(=O)O (stereo unspecified)	0	14*!	2	-2	-6	1	-7	-5
Cc1cccc(C)c1NC(=O)CN(C)C(=O)C1CC1C (stereo unspecified)	-1	-1	-2	-3	.	0	.	.
O=C(Nc1ccc2c(c1)OCO2)c1c[nH]c(=O)n(-c2ccc(F)cc2)c1=O	-2	1	7	1	5	0	.	.
Clc1ccc(OCCn2ccnc2)cc1Cl	4	10*	12	-1	5	2	-2	-3
CC(C)(C)OC(=O)NCCCC[C@H](NC(=O)c1[nH]cnc1C(=O)Nc1ccc(Cl)cc1)C(=O)OC(C)(C)C	-24	9	-43	-46	-28	5	.	.
Cc1cccc(OCCn2ccnc2)c1	-3	-1	-6	8	1	-2	.	.
Cc1[nH]c2ccccc2c1C(C#N)(C#N)C1C(=O)c2ccccc2C1=O	-1	21*	10	1	12	7	8	1
CC(C)(C)NC(=O)CSc1nc2cccnc2n1C1CCCCC1	6	14*	13	7	3	-1	0	1
CC1CCC2C(=O)N(c3cccc(C(=O)Nc4ccccc4Cl)c3)C(=O)C2C1 (stereo unspecified)	-2	6	8	4	2	-2	.	.
CC(C)(C)OC(=O)NCCCC[C@H](NC(=O)c1[nH]cnc1C(=O)Nc1ccccc1)C(=O)OC(C)(C)C	-14	11*	-35	-15	-17	7	8	8
Cc1[nH]c2ccccc2c1CC#N	2	-1	1	-6	-2	-5	.	.
CCOc1ccc(N(CC(=O)Nc2cccc(C)c2C)S(=O)(=O)c2c(C)[nH]c(=O)[nH]c2=O)cc1	-1	2	-2	-2	1	-1	.	.
NC(=O)c1cccn1-c1ncc(C(F)(F)F)cc1Cl	0	-3	1	3	0	-1	.	.
C=CCOc1ccccc1CN1CCC(n2nccc2NC(=O)c2ccccc2)CC1	-2	-1	1	-2	-4	-4	.	.
Cn1c(C(=O)N2CCN(c3ccc(F)cc3)CC2)cc2ccccc21	1	2	-1	5	3	0	.	.
SMILES	LYPLA1 inh	PP5 inh	LYPLA2 inh	PME-1 primary	Fam108B counter	PP1 counter	PP5 conf	PP1 counter 3x
CCOc1ccc(N(CC(=O)Nc2c(C)cccc2C)S(=O)(=O)c2c(C)[nH]c(=O)[nH]c2=O)cc1	-2	12*	2	-4	-2	-8	-7	-6
COc1cccc(CSCC(=O)NCCc2ccccc2)c1OC	0	10*	-5	-3	-3	-5	-5	-5
Cc1ccc(S(=O)(=O)N2CCN(S(=O)(=O)c3ccc(C)cc3)C2c2ccccc2)cc1	-6	2	-7	-3	1	0	.	.
COc1cccc(C(=O)OCC(=O)NCCc2ccccc2)c1OC	-1	-3	0	5	3	-4	.	.
CCc1ccc(NC(=O)CN(CC(=O)Nc2ccc(CC)cc2)CC(C)O)cc1 (stereo unspecified)	2	11*	-6	-5	-3	6	8	5
COC(=O)c1c(NC(=O)CN2CCC3(O)CCCCC3C2c2ccc(OC)cc2OC)sc(C)c1C (stereo unspecified)	-4	1	-9	6	1	7	.	.
Cc1cc(NC(=O)Cc2cc(F)cc(F)c2)no1	0	-1	-7	-1	4	0	.	.
O=C(Nc1ccc(Br)cc1)c1cccn1-c1ncc(C(F)(F)F)cc1Cl	-20	11*	-29	-22	-17	11	6	4
COc1ccc(C2N(S(=O)(=O)c3ccccc3)CCN2S(=O)(=O)c2ccc(C)cc2)cc1 (stereo unspecified)	-5	10*	-2	1	1	1	1	2
CCc1c(C(=O)NCCc2cccc(C)c2)[nH]c(C)c1C(C)=O	-4	-2	1	2	2	-2	.	.
O=C(Nc1c(C(=O)NCc2ccco2)cnn1-c1ccccc1)c1cccc(F)c1	0	11*	4	-2	-1	-3	-7	-5
CCOc1ccc(NC(=O)COC(=O)CCCc2c[nH]c3ccccc23)cc1	2	9.8*	16	3	6	3	1	3
